The values that follow come from PubChem BioAssay AID485314 (National Center for Advancing Translational Sciences (NCATS), 2010).

About 4,500 (1.3%) of roughly 340,000 compounds were called active. Another 5% or so got no clear call; they are omitted. Shown is part of a subset that was picked to be rich in actives. Unmarked numbers belong to inactive results. Calls come from the whole dose curve; as a rule, active = well fitted inhibition curve with a large enough effect; inconclusive = small, poorly fitted or top-dose-only effect, or another doubt; inactive = no such curve, though single readings can be large or run the other way.
% is set by controls: 0 for no effect and ±100 for the full control effect; potency is the fitted concentration of half-maximal effect.

The assay deals with DNA polymerase beta (Homo sapiens) (UniProt P06746). Put plainly: qHTS Assay for Inhibitors of DNA Polymerase Beta. Particulars: Pol beta primer extension/strand displacement, fluorescence kinetic; series mostly up to 114 µM; activity change, negative = inhibition: at the top concentration. The method, boiled down: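 10 nM enzyme + cpd, 15 min RT; start with substrate 50 nM final; read 0 min and after 10 min RT. Corrected, normalized data; 4-parameter Hill curve fit.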
For `CCCCc1nn2c(=O)cc(COC(=O)c3cccc(NC(=O)COc4ccccc4)c3)nc2s1`, the “activity change, negative = inhibition” value is 1.33%.
On the same count and under the same terms, under `O=C(O)c1cc(Cl)c(Cl)cc1C(=O)Nc1cccc2ncccc12` stands -0.55%.
`COc1cccc(CN2CCc3nc(SCC(=O)Nc4ccccc4)[nH]c(=O)c3C2)c1`: the “activity change, negative = inhibition” value was 18.1%.
Still for that read-out and setting: then `O=C(CS(=O)(=O)c1cccc2nsnc12)N1CCN(c2cccc(Cl)c2)CC1`, with -19.8%; and `COc1ccc(C2(Nc3cccc(F)c3)C(=O)c3ccccc3C2=O)cc1`, with 9.84%.
With `COc1ccc(NC(=O)c2cnc(NS(=O)(=O)c3ccccc3)nc2)cc1`, the “activity change, negative = inhibition” value was 5.86%.
Still for that read-out and setting: then `Cc1ccc(-c2nnc(Nc3cccc(Br)c3)c3ccccc23)cc1S(=O)(=O)NCC1CCCO1` (centres undefined), with 21.3%; and `COc1ccccc1CNC(=O)C(=O)NCC(c1cccs1)S(=O)(=O)c1cccs1` (centres undefined), with 9.72%.
On to `Cc1ccc(C(=O)Oc2coc(CSc3nnc(NC(=O)c4cccs4)s3)cc2=O)cc1C`, for which the Potency is 20 µM (active).
For `O=C(Cc1ccc(Cl)cc1)NC1CCS(=O)(=O)C1` (centres undefined), the “activity change, negative = inhibition” value is -17.6%.
The same measure, in the same setting: under `CC(=O)c1ccc(N2CCN(C3C(=O)c4ccccc4N3C(C)=O)CC2)cc1` (centres undefined) stands 50.8%; under `COc1ccc(OC)c(NC(=O)CSc2nc3ccccc3nc2N2CCCCC2)c1`, -7.89%.
The same measure, in the same setting: under `COc1cccc(CNC(=O)CCC(=O)N2CC3CCCN3c3ccccc32)c1` (centres undefined) stands -2.64%.
As for `COc1ccc(-c2noc(-c3ccc(N4CCN(c5ccccc5)CC4)c([N+](=O)[O-])c3)n2)cc1OC`, the Potency is 89.1 µM (active).
In the case of `Cc1n[nH]c(=O)nc1N/N=C/c1cccs1`, the “activity change, negative = inhibition” value is 0.0263%.
Same read-out and setting: under `Cc1ccccc1Nc1nn2c(=O)c3ccc(C(=O)NCCc4ccc(Cl)cc4)cc3nc2s1` stands -0.38%; under `CC(C)Cn1c(=O)c2ccccc2n2c(-c3cccc(Cl)c3)nnc12`, 23%.
Turning to `Cc1cc(/C=C2/SC(=O)N(CC(=O)N3CCCC3)C2=O)c(C)n1C`, the “activity change, negative = inhibition” value was 10.2%.
For the compound `CC(/C=N/NC(=O)c1cc(-c2ccc3ccccc3c2)n[nH]1)=C\c1ccco1`, the Potency was 12.6 µM (active).
As to `CSc1nnc(SCc2nc3sc(C(=O)O)c(C)c3c(=O)[nH]2)s1`, the Potency is 6.31 µM (active).
Take `O=C(NC(=O)c1ccc(Cl)c(Cl)c1)OC1CCS(=O)(=O)C1` (centres undefined): the Potency was 89.1 µM (active).
For `CCOC(=O)c1cc(Sc2ccccc2N)cc(C(=O)OCC)n1`, the Potency was 25.1 µM (active).
Regarding `Cc1ccc(-c2cc(C(=O)N/N=C/C=C/c3ccccc3)n[nH]2)o1`, the Potency was 17.8 µM (active).
`COC(=O)C1=C(C)N(c2ccc(Br)cc2)C(=O)/C1=C\c1ccco1`: the “activity change, negative = inhibition” value was 23.8%.
Same read-out and setting: then `COc1ccc(CNC(=O)CSCc2nc(-c3ccccc3F)oc2C)cc1`, with 0.319%.
Regarding `Cc1nc2c(c(C)nn2-c2ccccc2)c(C)c1CCC(=O)NCCc1ccc(Cl)cc1`, the “activity change, negative = inhibition” value is 1.97%.
Still for that read-out and setting: under `CCCc1nc2sc3c(c2c(=O)n1NC(=O)CCCl)CCCC3` stands -2.23%.
On to `COc1ccc(-c2c3c(=O)n(C)c(=O)n(C)c3c3c(C)nc4ccccc4n23)cc1`, for which the “activity change, negative = inhibition” value is -27.7%.
On the same count and under the same terms, under `O=C(/C=C/c1ccccc1)N1CCN(Cc2cc(=O)n3nc(-c4ccccc4F)sc3n2)CC1` stands 5.97%; under `Cc1ccccc1CCNC(=O)C1CCN(c2nc3ccccc3nc2C(F)(F)F)CC1`, -0.653%; under `O=C(NCCN1C(=O)S/C(=C\c2cccnc2)C1=O)c1cccc(OC(F)F)c1`, 21.8%.
For the compound `COc1ccc(-n2c(SCC(=O)Nc3ccc(Cl)c(C)c3)nc3n[nH]c(C)c3c2=N)cc1`, the “activity change, negative = inhibition” value was -7.34%.
The same measure, in the same setting: then `CCSc1nnc(NC(=O)c2ccc(C)cc2)s1`, with -1.08%; and `Cc1cc(/C=C2\SC(=Nc3ccc(N4CCOCC4)cc3)N(C)C2=O)c(C)n1-c1cccnc1`, with -4.4%.
On the same count and under the same terms, under `Cc1ccc2cccc(NC(=O)C(C)Oc3ccc(C)c(C)c3)c2n1` (centres undefined) stands 14.5%.
`O=C(Nc1nnc(Cc2ccc(Cl)cc2)s1)c1cccnc1`: the Potency is 22.4 µM (active).
For the compound `O=C(Cc1ccc(S(=O)(=O)N2CCOCC2)s1)NCCC(c1ccccc1)c1ccccc1`, the Potency was 22.4 µM (active).
For `COc1cccc(S(=O)(=O)NCc2ccc(C(=O)NCc3ccccn3)cc2)c1`, the “activity change, negative = inhibition” value is 41.3%.
As to `O=C(CCCN1C(=O)/C(=C/c2ccccc2)SC1=S)Nc1ccc(O)cc1`, the “activity change, negative = inhibition” value was 0.267%.
The same measure, in the same setting: then `COc1cccc(NC(=O)CN2C(=O)c3ccccc3Sc3ncccc32)c1`, with 4.05%.
For `Cc1ccc(/C=C(\C#N)C(=O)Nc2cccc3ncccc23)o1`, the Potency was 3.16 µM (active).
Still for that read-out and setting: under `O=c1nc(N/N=C/c2ccco2)cn[nH]1` stands 11.2 µM (active).
Consider `Cc1cc(=O)oc2cc(OCC(=O)Nc3nnc(C4CC4)s3)ccc12`, for which the “activity change, negative = inhibition” value was 0.954%.
As to `COc1cccc(C(c2c(O)cc(C)n(Cc3ccco3)c2=O)N2CCN(c3ccccc3)CC2)c1` (centres undefined), the “activity change, negative = inhibition” value is 1.76%.
On the same count and under the same terms, then `O=C(CC1CCCCC1)NCc1ccco1`, with -12.9%; and `Cc1ccc(Cn2c(CNC(=O)Cc3cccc(C)c3)nc3cccnc32)cc1`, with 12.8%; and `C=CC1C(OC2OC(CO)C(O)C(O)C2O)OC=C(C(=O)OC)C1CC1CC(=O)CC(CC(=O)CCc2ccc(O)cc2)O1` (centres undefined), with -1.69%.
Still for that read-out and setting: then `Cc1ccc(NC(=O)COc2ccc(/C=N\NC(=O)c3cccnc3)cc2)cc1C`, with -0.199%; and `Cc1ccc(C(=O)N2CCc3cc(CNC(=O)c4ccc(Br)cc4)ccc32)cc1`, with -1.22%.
